According to PubChem BioAssay (NCATS):
Inconclusive results are not listed. Unmarked numbers belong to inactive results. The source made the active and inactive calls. The call rests on the fitted dose curve; in most records, active means well fitted inhibition curve with a large enough effect; inconclusive means small, poorly fitted or top-dose-only effect; inactive means flat fitted curve, though single readings scatter.

Tested on: CRL-7250
Experiment: Cytotoxic Profiling of Annotated Libraries Using Quantitative High-Throughput Screening (AID 1296008); further: nearly all actives have a fitted effect of over 60% in size
Settings: Five cell lines viability, CellTiter-Glo ATP luminescence, 48-72 h; max response: hits give low values
Summary of the method: (§1)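 Compounds were pin-transferred onto cells and incubated 48 or 72 hr at 37 degree Celsius, 95% humidity. CellTiter-Glo was added, plates sat 10 min at room temperature, then ATP-coupled luminescence was imaged as the viability read-out.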
On the % scale 0 is the no-effect control and ±100 the full control effect; potency means the concentration at half of the fitted maximal effect.

SMILES | max response | outcome | Potency
CCN1CCc2nc(N)oc2CC1 | 2.68% | – | –
CCn1cc(C(=O)O)c(=O)c2cc3c(cc21)OCO3 | -16.9% | – | –
CCc1c(C)[nH]c2c1C(=O)C(CN1CCOCC1)CC2 (configuration not stated) | – | inactive | –
COC(=O)[C@@H](N)Cc1ccc(O)c(O)c1 | 0.35% | – | –
CCOC(=O)c1cnc2c(cnn2CC)c1NN=C(C)C | 1.67% | – | –
Cc1scc2c1N(C(=O)CN1CCN(C)CC1)c1ccccc1NC2=O | -1.88% | – | –
CC(C)(C)NCC(O)c1cc(O)cc(O)c1 (configuration not stated) | -15.1% | – | –
CC1=C(C)C(=O)C(CCCCC#CCCCC#CCO)=C(C)C1=O | -2.8% | – | –
C[N+](C)(C)CCOC(N)=O | 1.41% | – | –
NC(=O)c1cn(Cc2c(F)cccc2F)nn1 | – | inactive | –
CC(=O)OC(C)C[N+](C)(C)C (configuration not stated) | 1.65% | – | –
NC(Cc1ccc(Cl)cc1)C(=O)O (configuration not stated) | -4.47% | – | –
FC(F)(F)c1ccccc1-n1ccnc1 | – | inactive | –
CCCCNc1ccc(C(=O)OCCN(C)C)cc1 | 3.25% | – | –
O=C(O)CCCCCCCC(=O)O | -17.5% | – | –
Nc1ncn([C@@H]2O[C@H](CO)[C@@H](O)[C@H]2O)c(=O)n1 | – | – | 7.5 µM (active)
CCN(CC)CCNC(=O)c1cc(S(C)(=O)=O)ccc1OC | 1.79% | – | –
O=C(O)CN(CCOCCOCCN(CC(=O)O)CC(=O)O)CC(=O)O | – | inactive | –

SMILES | max response | outcome | Potency
CC(=O)[C@]1(O)Cc2c(O)c3c(c(O)c2[C@@H](O[C@H]2C[C@H](N)[C@H](O)[C@H](C)O2)C1)C(=O)c1ccccc1C3=O | – | – | 0.237 µM (active)
CCN1CCC[C@H]1CNC(=O)c1c(O)c(Cl)cc(Cl)c1OC | – | inactive | –
CCCN(CCC)C(=O)C(CCC(=O)O)NC(=O)c1ccccc1 (configuration not stated) | -4.87% | – | –
CN1C[C@H](C(=O)N[C@]2(C)O[C@@]3(O)[C@@H]4CCCN4C(=O)[C@H](Cc4ccccc4)N3C2=O)C[C@@H]2c3cccc4[nH]cc(c34)C[C@H]21 | – | inactive | –
C[n+]1cc2c3c(ccc2c2ccc4cc5c(cc4c21)OCO5)OCO3 | – | – | 1.84 µM (active)
NC(N)=NC(=O)Cc1c(Cl)cccc1Cl | -2.41% | – | –
O=C(O)CN(CCN(CC(=O)O)CC(=O)O)CCN(CC(=O)O)CC(=O)O | -4.18% | – | –
CN=C(NC#N)NCCSCc1nc[nH]c1C | – | inactive | –
NC/C=C/C(=O)O | -5.1% | – | –
Cc1ccc(/C(=C\CN2CCCC2)c2ccccn2)cc1 | 0.263% | – | –
CCCN(CCC)CCc1cccc2c1CC(=O)N2 | 1.13% | – | –
NC(=O)c1ncn([C@@H]2O[C@H](CO)[C@@H](O)[C@H]2O)c1O | -24.9% | – | –
CC(C)[N+](C)(CCOC(=O)C1c2ccccc2Oc2ccccc21)C(C)C | -3.69% | – | –
O=C(O)CP(=O)(O)O | -7.2% | – | –
CCN(CC)CC(=O)Nc1c(C)cccc1C | -12.2% | – | –
NCCCNCCSP(=O)(O)O | – | inactive | –
Brc1c(NC2=NCCN2)ccc2nccnc12 | -13% | – | –
c1ccc2c(c1)CCCC2C1=NCCN1 (configuration not stated) | 0.704% | – | –

Tested on: HEK293
Experiment: as above
Settings: Five cell lines viability, CellTiter-Glo ATP luminescence, 48-72 h; max response: hits give low values
Summary of the method: as §1

SMILES | outcome | max response | Potency
CCN1CCc2nc(N)oc2CC1 | inactive | – | –
CCn1cc(C(=O)O)c(=O)c2cc3c(cc21)OCO3 | – | -14.3% | –
CCc1c(C)[nH]c2c1C(=O)C(CN1CCOCC1)CC2 (configuration not stated) | – | -11.2% | –
COC(=O)[C@@H](N)Cc1ccc(O)c(O)c1 | – | -4.7% | –
CCOC(=O)c1cnc2c(cnn2CC)c1NN=C(C)C | – | 2.79% | –
Cc1scc2c1N(C(=O)CN1CCN(C)CC1)c1ccccc1NC2=O | – | -0.369% | –
CC(C)(C)NCC(O)c1cc(O)cc(O)c1 (configuration not stated) | – | -2.84% | –
CC1=C(C)C(=O)C(CCCCC#CCCCC#CCO)=C(C)C1=O | – | – | 16.8 µM (active)
C[N+](C)(C)CCOC(N)=O | inactive | – | –
NC(=O)c1cn(Cc2c(F)cccc2F)nn1 | – | 4.15% | –
CC(=O)OC(C)C[N+](C)(C)C (configuration not stated) | – | 3.97% | –
NC(Cc1ccc(Cl)cc1)C(=O)O (configuration not stated) | inactive | – | –
FC(F)(F)c1ccccc1-n1ccnc1 | – | -1.59% | –
CCCCNc1ccc(C(=O)OCCN(C)C)cc1 | – | -4% | –
O=C(O)CCCCCCCC(=O)O | – | 3% | –
Nc1ncn([C@@H]2O[C@H](CO)[C@@H](O)[C@H]2O)c(=O)n1 | – | – | 3.35 µM (active)
CCN(CC)CCNC(=O)c1cc(S(C)(=O)=O)ccc1OC | – | -8.18% | –
O=C(O)CN(CCOCCOCCN(CC(=O)O)CC(=O)O)CC(=O)O | – | 0.265% | –

SMILES | outcome | max response | Potency
CC(=O)[C@]1(O)Cc2c(O)c3c(c(O)c2[C@@H](O[C@H]2C[C@H](N)[C@H](O)[C@H](C)O2)C1)C(=O)c1ccccc1C3=O | – | – | 0.0335 µM (active)
CCN1CCC[C@H]1CNC(=O)c1c(O)c(Cl)cc(Cl)c1OC | inactive | – | –
CCCN(CCC)C(=O)C(CCC(=O)O)NC(=O)c1ccccc1 (configuration not stated) | inactive | – | –
CN1C[C@H](C(=O)N[C@]2(C)O[C@@]3(O)[C@@H]4CCCN4C(=O)[C@H](Cc4ccccc4)N3C2=O)C[C@@H]2c3cccc4[nH]cc(c34)C[C@H]21 | – | – | 10.6 µM (active)
C[n+]1cc2c3c(ccc2c2ccc4cc5c(cc4c21)OCO5)OCO3 | – | – | 1.16 µM (active)
NC(N)=NC(=O)Cc1c(Cl)cccc1Cl | – | – | 8.41 µM (active)
O=C(O)CN(CCN(CC(=O)O)CC(=O)O)CCN(CC(=O)O)CC(=O)O | inactive | – | –
CN=C(NC#N)NCCSCc1nc[nH]c1C | inactive | – | –
NC/C=C/C(=O)O | inactive | – | –
Cc1ccc(/C(=C\CN2CCCC2)c2ccccn2)cc1 | – | -16.2% | –
CCCN(CCC)CCc1cccc2c1CC(=O)N2 | inactive | – | –
NC(=O)c1ncn([C@@H]2O[C@H](CO)[C@@H](O)[C@H]2O)c1O | – | 3.19% | –
CC(C)[N+](C)(CCOC(=O)C1c2ccccc2Oc2ccccc21)C(C)C | – | -1.62% | –
O=C(O)CP(=O)(O)O | inactive | – | –
CCN(CC)CC(=O)Nc1c(C)cccc1C | – | -14.5% | –
NCCCNCCSP(=O)(O)O | – | -18.5% | –
Brc1c(NC2=NCCN2)ccc2nccnc12 | – | -12.5% | –
c1ccc2c(c1)CCCC2C1=NCCN1 (configuration not stated) | – | 3.92% | –
